Test results: the supplement of paper PMC11732987, “Enantioselective OTUD7B fragment discovery through chemoproteomics screening and high-throughput optimisation” (Communications Chemistry, 2025)

Key:
Assay in all cases: log2 ratio of Biotin-Ahx-Ub-VS probe labelling (fragment/DMSO); higher = less target engagement (more negative = stronger competition), active = hit call of the paper (q ≤ 0.05, log2 ratio ≤ -1)
Conditions in all cases: compound concentration: 200 uM; treatment time: 3 h
USP19 = molecular target: T1, USP19 (UniProt O94966)
T1 sequence (whole entry): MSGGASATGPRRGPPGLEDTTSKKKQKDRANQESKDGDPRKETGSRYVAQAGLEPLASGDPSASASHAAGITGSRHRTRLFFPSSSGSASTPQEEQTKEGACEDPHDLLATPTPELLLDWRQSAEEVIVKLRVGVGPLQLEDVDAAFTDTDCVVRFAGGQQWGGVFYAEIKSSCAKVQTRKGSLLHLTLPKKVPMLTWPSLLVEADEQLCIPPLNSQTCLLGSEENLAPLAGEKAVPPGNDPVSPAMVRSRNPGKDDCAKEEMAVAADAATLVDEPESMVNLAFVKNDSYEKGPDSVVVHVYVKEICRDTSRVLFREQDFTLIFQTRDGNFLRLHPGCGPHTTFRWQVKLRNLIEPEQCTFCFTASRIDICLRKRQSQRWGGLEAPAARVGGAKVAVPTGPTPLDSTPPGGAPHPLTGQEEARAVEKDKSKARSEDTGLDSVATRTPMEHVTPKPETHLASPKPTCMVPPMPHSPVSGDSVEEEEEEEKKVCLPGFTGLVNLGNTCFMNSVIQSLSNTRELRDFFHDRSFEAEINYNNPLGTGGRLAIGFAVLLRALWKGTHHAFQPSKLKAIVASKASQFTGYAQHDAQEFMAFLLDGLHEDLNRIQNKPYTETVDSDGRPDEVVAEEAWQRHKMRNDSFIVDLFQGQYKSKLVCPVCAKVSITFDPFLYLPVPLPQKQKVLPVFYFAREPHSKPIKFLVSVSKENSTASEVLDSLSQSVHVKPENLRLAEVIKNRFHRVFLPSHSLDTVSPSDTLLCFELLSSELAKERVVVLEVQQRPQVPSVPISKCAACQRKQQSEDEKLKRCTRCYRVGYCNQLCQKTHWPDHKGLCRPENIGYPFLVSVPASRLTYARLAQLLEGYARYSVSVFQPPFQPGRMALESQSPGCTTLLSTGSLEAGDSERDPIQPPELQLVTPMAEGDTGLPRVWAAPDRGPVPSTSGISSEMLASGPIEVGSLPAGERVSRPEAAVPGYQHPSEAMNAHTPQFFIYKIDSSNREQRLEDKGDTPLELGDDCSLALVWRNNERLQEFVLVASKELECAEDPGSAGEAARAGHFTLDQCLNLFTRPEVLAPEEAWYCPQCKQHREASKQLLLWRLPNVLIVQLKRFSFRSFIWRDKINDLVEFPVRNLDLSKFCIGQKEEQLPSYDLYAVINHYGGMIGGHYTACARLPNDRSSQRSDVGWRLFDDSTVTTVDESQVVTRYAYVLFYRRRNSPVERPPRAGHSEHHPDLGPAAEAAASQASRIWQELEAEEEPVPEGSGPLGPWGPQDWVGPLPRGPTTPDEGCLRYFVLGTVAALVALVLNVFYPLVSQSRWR
Method in brief: (§1)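 HEK293T lysate (495 µg per sample, in Tris/CHAPS/IGEPAL buffer with protease inhibitors) was treated in triplicate with fragment at 200 µM or with DMSO for 3 h. It was then treated with Biotin-Ahx-Ub-VS (0.5 µM final) for 1 h. Labelled DUBs were NeutrAvidin-enriched, digested with LysC and trypsin, and run by diaPASEF LC-MS/MS. Spectronaut label-free quantities were global-median-normalised. Values are average log2 ratios fragment/DMSO by unpaired t-test, using proteins with ≥2 unique peptides.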

USP22 = molecular target: T2, USP22 (UniProt Q9UPT9)
T2 sequence (whole entry): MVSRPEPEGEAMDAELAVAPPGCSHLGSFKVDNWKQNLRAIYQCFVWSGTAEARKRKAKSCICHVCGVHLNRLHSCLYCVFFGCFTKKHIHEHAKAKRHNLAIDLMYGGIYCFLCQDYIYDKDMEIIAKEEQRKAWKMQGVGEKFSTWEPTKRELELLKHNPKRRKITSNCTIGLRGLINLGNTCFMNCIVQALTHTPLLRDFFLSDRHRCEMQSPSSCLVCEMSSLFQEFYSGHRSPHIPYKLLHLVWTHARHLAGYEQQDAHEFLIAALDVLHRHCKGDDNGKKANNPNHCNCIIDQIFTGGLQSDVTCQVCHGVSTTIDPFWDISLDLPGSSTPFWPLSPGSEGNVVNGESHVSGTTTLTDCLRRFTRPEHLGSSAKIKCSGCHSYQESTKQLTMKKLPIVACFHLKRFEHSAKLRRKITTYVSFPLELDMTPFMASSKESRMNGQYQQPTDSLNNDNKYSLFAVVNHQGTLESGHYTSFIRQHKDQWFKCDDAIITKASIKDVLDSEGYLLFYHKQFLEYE
Method in brief: as §1

USP24 = USP24 (UniProt Q9UPU5)
Method in brief: as §1

USP25 = molecular target: T3, USP25 (UniProt Q9UHP3)
T3 sequence (whole entry): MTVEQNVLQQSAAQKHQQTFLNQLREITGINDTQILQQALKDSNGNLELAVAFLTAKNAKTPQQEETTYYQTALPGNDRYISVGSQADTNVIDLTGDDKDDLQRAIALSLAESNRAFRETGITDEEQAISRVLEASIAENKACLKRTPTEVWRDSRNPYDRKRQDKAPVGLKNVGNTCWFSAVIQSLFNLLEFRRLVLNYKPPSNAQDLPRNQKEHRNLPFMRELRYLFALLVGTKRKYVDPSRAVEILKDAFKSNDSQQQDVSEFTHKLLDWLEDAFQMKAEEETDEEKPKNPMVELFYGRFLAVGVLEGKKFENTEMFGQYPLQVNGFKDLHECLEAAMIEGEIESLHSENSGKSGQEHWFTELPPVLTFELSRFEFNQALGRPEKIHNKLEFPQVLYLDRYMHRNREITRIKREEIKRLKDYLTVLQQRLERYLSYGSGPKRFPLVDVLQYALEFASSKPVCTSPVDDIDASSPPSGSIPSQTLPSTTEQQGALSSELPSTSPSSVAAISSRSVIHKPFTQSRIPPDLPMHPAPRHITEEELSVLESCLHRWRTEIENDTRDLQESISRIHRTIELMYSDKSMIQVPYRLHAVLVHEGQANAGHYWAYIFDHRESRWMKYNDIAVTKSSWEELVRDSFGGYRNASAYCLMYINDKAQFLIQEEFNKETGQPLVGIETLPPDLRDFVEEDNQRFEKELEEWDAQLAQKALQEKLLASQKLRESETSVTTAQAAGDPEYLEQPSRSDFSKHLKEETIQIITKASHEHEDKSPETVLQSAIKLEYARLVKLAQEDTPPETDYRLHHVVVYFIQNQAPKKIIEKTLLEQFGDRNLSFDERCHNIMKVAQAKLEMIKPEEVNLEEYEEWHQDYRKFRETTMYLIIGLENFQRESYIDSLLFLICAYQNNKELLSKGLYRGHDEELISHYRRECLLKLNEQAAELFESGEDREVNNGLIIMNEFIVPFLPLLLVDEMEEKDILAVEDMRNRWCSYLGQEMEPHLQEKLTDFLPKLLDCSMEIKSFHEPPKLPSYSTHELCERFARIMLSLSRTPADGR
Method in brief: as §1

USP28 = molecular target: T4, USP28 (UniProt Q96RU2)
T4 sequence (whole entry): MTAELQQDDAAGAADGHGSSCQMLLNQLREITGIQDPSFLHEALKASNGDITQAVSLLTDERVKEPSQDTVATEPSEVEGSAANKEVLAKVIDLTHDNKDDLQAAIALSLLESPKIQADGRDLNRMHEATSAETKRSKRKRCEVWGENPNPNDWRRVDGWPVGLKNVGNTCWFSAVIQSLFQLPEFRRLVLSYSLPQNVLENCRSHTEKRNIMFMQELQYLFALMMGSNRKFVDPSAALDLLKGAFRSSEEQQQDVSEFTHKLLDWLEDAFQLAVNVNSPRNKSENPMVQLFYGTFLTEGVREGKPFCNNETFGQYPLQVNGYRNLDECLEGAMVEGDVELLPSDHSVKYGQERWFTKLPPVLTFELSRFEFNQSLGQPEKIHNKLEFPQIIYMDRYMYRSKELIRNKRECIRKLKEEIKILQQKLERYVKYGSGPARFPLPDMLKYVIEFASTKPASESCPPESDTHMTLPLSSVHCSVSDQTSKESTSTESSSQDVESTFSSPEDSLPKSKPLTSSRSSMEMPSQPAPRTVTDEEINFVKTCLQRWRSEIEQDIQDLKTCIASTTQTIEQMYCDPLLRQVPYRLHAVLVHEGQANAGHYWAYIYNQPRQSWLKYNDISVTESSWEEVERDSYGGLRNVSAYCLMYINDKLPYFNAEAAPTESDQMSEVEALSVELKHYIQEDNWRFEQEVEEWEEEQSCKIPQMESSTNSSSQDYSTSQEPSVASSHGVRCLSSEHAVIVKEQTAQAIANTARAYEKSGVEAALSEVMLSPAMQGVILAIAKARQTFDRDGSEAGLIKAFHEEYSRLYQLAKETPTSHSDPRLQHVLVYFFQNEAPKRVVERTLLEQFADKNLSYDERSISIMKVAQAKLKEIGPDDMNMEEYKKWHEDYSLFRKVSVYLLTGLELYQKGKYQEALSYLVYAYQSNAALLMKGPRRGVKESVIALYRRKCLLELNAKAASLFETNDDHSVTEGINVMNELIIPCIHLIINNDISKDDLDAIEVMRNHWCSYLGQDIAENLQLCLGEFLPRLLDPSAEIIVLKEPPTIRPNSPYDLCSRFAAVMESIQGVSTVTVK
Method in brief: as §1

Measured: log2 ratio of Biotin-Ahx-Ub-VS probe labelling

Sequence of USP24 (Q9UPU5 whole entry): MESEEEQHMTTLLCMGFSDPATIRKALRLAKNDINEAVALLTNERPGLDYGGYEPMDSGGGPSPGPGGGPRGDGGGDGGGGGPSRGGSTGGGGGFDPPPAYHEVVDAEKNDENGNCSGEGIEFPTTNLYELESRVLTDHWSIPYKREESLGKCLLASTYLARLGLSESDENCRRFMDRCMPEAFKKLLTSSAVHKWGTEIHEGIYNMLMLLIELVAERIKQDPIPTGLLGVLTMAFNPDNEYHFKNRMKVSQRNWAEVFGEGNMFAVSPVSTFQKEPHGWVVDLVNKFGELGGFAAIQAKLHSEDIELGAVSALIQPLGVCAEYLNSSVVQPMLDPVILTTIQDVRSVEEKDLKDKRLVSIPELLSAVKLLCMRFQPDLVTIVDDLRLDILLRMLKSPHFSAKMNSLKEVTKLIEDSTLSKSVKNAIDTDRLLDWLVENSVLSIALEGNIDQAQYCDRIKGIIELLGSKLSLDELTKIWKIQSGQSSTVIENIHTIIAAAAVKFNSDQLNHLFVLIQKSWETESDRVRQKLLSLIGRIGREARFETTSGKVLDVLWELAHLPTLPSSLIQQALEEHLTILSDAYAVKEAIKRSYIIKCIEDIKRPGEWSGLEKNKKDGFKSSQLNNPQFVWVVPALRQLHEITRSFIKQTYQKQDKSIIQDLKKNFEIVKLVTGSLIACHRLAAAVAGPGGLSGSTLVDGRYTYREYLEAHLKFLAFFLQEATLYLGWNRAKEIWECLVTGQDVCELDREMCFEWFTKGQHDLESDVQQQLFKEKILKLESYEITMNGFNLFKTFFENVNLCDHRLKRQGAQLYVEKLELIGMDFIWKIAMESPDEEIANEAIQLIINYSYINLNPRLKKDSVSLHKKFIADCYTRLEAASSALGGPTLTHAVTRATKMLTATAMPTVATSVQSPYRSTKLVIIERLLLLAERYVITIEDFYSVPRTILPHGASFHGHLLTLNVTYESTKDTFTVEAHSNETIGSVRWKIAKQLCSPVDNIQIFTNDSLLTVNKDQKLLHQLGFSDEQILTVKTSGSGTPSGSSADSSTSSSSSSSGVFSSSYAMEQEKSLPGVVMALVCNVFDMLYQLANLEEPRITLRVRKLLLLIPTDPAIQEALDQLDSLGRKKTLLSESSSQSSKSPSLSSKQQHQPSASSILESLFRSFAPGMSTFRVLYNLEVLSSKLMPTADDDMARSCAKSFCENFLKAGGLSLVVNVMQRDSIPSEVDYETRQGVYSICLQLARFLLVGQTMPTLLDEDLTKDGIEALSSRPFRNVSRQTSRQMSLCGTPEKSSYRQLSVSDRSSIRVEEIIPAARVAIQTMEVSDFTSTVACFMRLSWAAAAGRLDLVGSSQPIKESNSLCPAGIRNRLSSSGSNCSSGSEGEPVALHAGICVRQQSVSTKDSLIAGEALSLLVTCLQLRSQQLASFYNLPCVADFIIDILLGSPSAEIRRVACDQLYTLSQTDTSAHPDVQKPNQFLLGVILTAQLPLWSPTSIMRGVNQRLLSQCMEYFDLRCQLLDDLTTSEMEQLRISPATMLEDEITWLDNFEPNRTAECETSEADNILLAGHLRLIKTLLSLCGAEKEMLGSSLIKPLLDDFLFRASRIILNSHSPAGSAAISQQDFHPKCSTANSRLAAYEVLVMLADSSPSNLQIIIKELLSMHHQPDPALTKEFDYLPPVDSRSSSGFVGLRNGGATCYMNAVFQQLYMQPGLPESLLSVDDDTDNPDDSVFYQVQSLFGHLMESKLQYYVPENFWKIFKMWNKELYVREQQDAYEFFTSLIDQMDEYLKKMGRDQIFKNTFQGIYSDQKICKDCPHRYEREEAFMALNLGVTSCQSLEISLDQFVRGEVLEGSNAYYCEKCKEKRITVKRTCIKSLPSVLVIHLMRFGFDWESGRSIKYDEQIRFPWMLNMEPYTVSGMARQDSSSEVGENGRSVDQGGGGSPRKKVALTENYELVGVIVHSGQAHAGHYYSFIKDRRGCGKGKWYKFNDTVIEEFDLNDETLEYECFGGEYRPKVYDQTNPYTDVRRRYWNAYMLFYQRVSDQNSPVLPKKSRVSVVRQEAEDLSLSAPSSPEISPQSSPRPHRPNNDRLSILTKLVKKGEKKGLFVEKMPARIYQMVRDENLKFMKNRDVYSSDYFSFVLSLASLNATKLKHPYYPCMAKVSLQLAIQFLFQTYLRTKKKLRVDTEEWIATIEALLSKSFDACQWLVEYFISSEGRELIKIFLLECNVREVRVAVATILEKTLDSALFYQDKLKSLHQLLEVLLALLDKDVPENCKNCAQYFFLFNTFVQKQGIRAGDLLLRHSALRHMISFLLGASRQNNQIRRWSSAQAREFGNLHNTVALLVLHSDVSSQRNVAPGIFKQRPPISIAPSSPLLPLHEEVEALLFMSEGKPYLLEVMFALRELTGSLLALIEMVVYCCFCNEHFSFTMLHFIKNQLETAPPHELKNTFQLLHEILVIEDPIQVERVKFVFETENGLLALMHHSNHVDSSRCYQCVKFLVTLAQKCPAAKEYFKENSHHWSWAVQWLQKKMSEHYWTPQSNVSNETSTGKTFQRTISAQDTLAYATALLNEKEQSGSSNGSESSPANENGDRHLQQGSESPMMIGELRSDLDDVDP

CC(NC(=O)CCl)c1cccc2ccccc12 (stereo not given)
inactive: USP19 -0.242 | USP22 -0.925 | USP24 -0.343 | USP25 -0.33 | USP28 -0.501
